Test results published in PubChem BioAssay AID1563 (The Scripps Research Institute Molecular Screening Center, 2009).
This is one part of the list. Unmarked numbers belong to inactive results. Active and inactive are the calls of the source. No stated cut-off is given here; in the data, active means activation above about 21%; inactive means the rest.

Target: Sphingosine 1-phosphate receptor 1 (Homo sapiens) (UniProt P21453)
Experiment: S1P1 receptor agonists, human, counter-screen for S1P4 agonist project, cell-based (AID 1563);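 further: 0% = vehicle wells and 100% = reference agonist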
Conditions: S1P1 agonist cell-based assay, at 4.98 µM, hits give high values

Sphingosine 1-phosphate receptor 1 (Homo sapiens), sequence (P21453 whole entry, looked up): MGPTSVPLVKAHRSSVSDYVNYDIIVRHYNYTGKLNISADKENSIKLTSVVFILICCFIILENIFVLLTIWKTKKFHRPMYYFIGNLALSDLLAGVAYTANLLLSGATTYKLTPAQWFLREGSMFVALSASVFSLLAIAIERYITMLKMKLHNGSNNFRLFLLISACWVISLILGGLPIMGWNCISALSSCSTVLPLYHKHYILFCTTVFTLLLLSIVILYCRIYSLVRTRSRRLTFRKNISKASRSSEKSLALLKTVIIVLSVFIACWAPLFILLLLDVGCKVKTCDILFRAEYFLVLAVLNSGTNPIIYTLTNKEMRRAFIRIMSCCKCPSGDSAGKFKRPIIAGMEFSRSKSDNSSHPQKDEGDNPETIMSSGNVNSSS

SMILES	activation
CCOc1ccc(-c2nnc(-c3ccco3)o2)cc1	2.5%
Cc1ccc(NC(=O)Nc2ccccc2)c(Br)c1	5.03%
CC(Oc1ccc(Br)cc1Br)C(=O)NC1CCCC1 (configuration not stated)	-6.64%
CCCCCNC(=O)c1cccnc1SCC(=O)Nc1ccccc1OC	1.32%
O=C(COC(=O)Cc1ccc(F)cc1)Nc1cc(S(=O)(=O)N2CCOCC2)ccc1N1CCCC1	5.34%
N/C(=N\OC(=O)Cc1ccc([N+](=O)[O-])cc1)c1ccccn1	-7.04%
COC(=O)[C@@H]1CC[C@H](C)[C@@H](c2ccc(C)cc2)N1C(=O)c1ccc(/C=N/O[C@H](C)c2cn([C@@H]3COC[C@H]3O)nn2)cc1	-3.45%
O=C(CSc1nnc(Nc2ccccc2)s1)Nc1cccnc1Cl	-2.54%
COc1ccc(C2CC(c3cccs3)=NN2c2ccc(F)cc2)cc1OC (configuration not stated)	16.6%
Cc1noc(C)c1COC(=O)COc1ccc(-c2ccccc2)cc1	0.9%
O=C(CSc1nncn1-c1cccnc1)N1CCOCC1	2.75%
C=CCn1c(SCn2nnc3ccccc3c2=O)nnc1-c1ccc(Cl)cc1	-1.97%
CC(=O)Nc1ccccc1NC(=O)c1cc(C)cc(C)c1	-9.63%
CCn1c(CNC(=O)c2ccc(OC)c(OC)c2)nnc1SCC(=O)Nc1ccccc1	0.73%
COc1ccccc1CNC(=O)CNC(=O)c1cn(-c2ccccc2OC)c(=O)c2ccccc12	-2.71%
COc1ccc(N2C(=O)C(Cc3ccccc3)NC2=S)cc1 (configuration not stated)	-2.28%

SMILES	activation
Cc1cc(NC(=O)c2cc(-c3cccs3)on2)nn1Cc1ccc(Cl)cc1	4.89%
CSc1sc(C(=O)NNC(=O)c2ccc(Cl)cc2)c2c1C=CCC2	2.26%
CNC(=O)c1[nH]cnc1C(=O)N[C@@H](CC(C)C)C(=O)OCc1ccccc1	11.4%
COc1ccc(C2CC(c3cccs3)=NN2c2ccccc2)cc1 (configuration not stated)	43.8% (active)
O=C(COC(=O)c1cc([N+](=O)[O-])ccc1NCc1ccccc1)NC1CCCCC1	-7.16%
O=C(CSc1ccc(-c2ccc(F)cc2)nn1)Nc1ccc2c(c1)OCCO2	-2.21%
CCC(=O)/C(=C(/O)c1ccccc1)c1nc2ccccc2[nH]1	-4.01%
COc1ccc(-n2c(C)cc(C(=O)CN3C(=O)NC4(CCc5ccccc54)C3=O)c2C)cc1 (configuration not stated)	1.51%
CC1CCCC(NC(=O)COC(=O)[C@@H]2CC(O)CN2S(=O)(=O)c2ccc3c(c2)OCCO3)C1C (some centres not stated)	-5.42%
Cc1cc(C)nc(N(C#N)CC(=O)Nc2ccccc2)n1	0.75%
Cc1cc(C)c(C#N)c(SCC(=O)NN2CC(=O)N(c3ccccc3F)CC2=O)n1	-4.8%
CC(C)C(c1nnnn1C(C)(C)C)N1CCN(Cc2cccnc2)CC1 (configuration not stated)	-9.51%
CC(=O)Nc1ccc(SCC(=O)Nc2ccccc2Oc2ccccc2)cc1	-3.81%
CCC(C)NC(=O)C1c2ccccc2Oc2ccccc21 (configuration not stated)	0.8%
COC(=O)CNC(=O)C(CCSC)NC(C)=O (configuration not stated)	-8.17%
O=[N+]([O-])c1cccc(Nc2c3ccccc3nc3ccccc23)c1	11.6%
